High-throughput results as filed in PubChem BioAssay.
Sampled rows, rich in hits. Any-hit rate of the full collection: about 4.1%.
Shn3 inh set2: Schnurri-3 reporter inhibition in Clone20 osteoblasts | Clone20 osteoblast Shn3 3'UTR firefly luciferase, 24 h | AID 588674 | 360,000 tested, 0.52% active | inhibition, % at 12.5 µM;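 active means mean inhibition of at least 75% with every replicate also reaching 75%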
TROY NFkB inh: blocks TROY-dependent signaling in reporter cells | Q293 LMP1-TROYcd NF-kB luciferase reporter, 4 h | inhibition, % at 10 µM | 360,000 tested, 0.98% active;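 active means compounds whose plate-normalised and pattern-corrected inhibition of the luciferase reporter signal at the single screening dose is 50% or more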
LMP1 NFkB inh: reduces LMP1-driven NF-kappaB luciferase signal; LMP1-induced NF-kappaB luciferase reporter cells, luminescence; inhibition, % at 12.5 µM; 350,000 tested, 0.69% active; in the data active means inhibition above about 41%
MITF TRPM1 inh: inhibitors of MITF-driven TRPM1 promoter in melanoma cells; 330,000 tested, 0.83% active; inhibition, % at 12.5 µM; SK-MEL-5 TRPM1 promoter luciferase, 24 h;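 active means mean inhibition across replicates of 60% or more, whatever share of single replicates reaches that level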
Peg3 promoter: reduces Peg3 promoter-driven luciferase expression in HeLa; HeLa PEG-Prom luciferase reporter, luminescence, overnight; inhibition, % at 20 µM; 360,000 tested, 1.7% active; AID 588405;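 active means inhibition of at least 50% at 20 µM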
TWEAK Fn14 block: TWEAK-Fn14 signaling inhibition; inhibition, % at 10 µM; TWEAK-stimulated Fn14 reporter cells, luciferase luminescence, 8 h; 360,000 tested, 2% active; in the data active means inhibition above about 50%
Each line names hits and unclear results; the compound was inactive in the other large screens.

CSc1ncnc2c1ncn2CCCNC1CCN(Cc2ccccc2)CC1	none (no result: MITF TRPM1 inh)
COc1cc(/C=C2\SC(=O)NC2=O)ccc1Oc1ccc([N+](=O)[O-])cc1[N+](=O)[O-]	TWEAK Fn14 block 63
CCOC(=O)c1cnn(C)c1NC(=O)c1ccc([N+](=O)[O-])cc1	none
c1coc(CN(Cc2ccco2)c2ncnc3c2oc2ccccc23)c1	TWEAK Fn14 block 66
COc1ccc(NC(=O)CSc2n[nH]c(=O)n2C2CC2)cc1OC	none
Cc1cc(C)c2nc3sc(C(=O)N4CCOCC4)c(N)c3cc2c1	LMP1 NFkB inh 50.8
C/[N+]([O-])=C\c1coc2ccccc2c1=O	none
CCN(CC(=O)NCc1cccs1)C(=O)/C=C/c1cc(OC)c(OC)c(OC)c1	none
O=C(NC1CCSC1=O)C1CC(=O)N(c2ccc(F)cc2)C1 (stereo not drawn)	none
Cc1csc(=O)n1CCC(=O)OCC(=O)Nc1ccc(F)c(F)c1F	none
O=C(CCNC(=O)c1ccc(Cl)cc1)Nc1ccccc1N1CCCC1	none
O=C(Oc1c(-c2ccccc2)c(=O)n2c3c(cccc13)CC2)c1ccco1	none
CCN(CC)C(=O)C1CCCN(c2ncnc3c2cnn3-c2ccc(Cl)cc2)C1 (stereo not drawn)	TROY NFkB inh 63, Peg3 promoter 56, TWEAK Fn14 block 71
Cc1cccc(Cc2cnc(N3C(=N)SC(C)C3=O)s2)c1 (stereo not drawn)	TROY NFkB inh 67
O=C(Nc1ccc2c(c1)OCCO2)c1ccccn1	TROY NFkB inh 57, LMP1 NFkB inh 48, TWEAK Fn14 block 79
CCc1c(C)nc2ccc(Br)cc2c1Cl	none
Cc1sc2ncnc(N3CCC(C(=O)Nc4nc(-c5cccs5)cs4)CC3)c2c1C	TWEAK Fn14 block 67
O=C1c2ccccc2C(=O)c2c1oc(C(F)(F)F)c2C(=O)c1ccccc1	Shn3 inh set2 91.1, TROY NFkB inh 54.9, LMP1 NFkB inh 67.6, MITF TRPM1 inh 102.7, Peg3 promoter 93.8, TWEAK Fn14 block 74.3
COc1cccc(NC(=O)CCC2CCN(C(=O)c3ccc(C(C)=O)s3)CC2)c1	none
CCOc1cccc(NC(=O)/C(C#N)=C\c2cn(CC(=O)O)c3ccccc23)c1	none
c1ccc(-c2noc(-c3ccco3)n2)nc1	TWEAK Fn14 block 53
O=S(=O)(Nc1cccc(-c2ccc3nncn3n2)c1)c1ccccc1F	none
Nc1nc(Sc2ccc([N+](=O)[O-])c3nonc23)c2[nH]cnc2n1	MITF TRPM1 inh 82.1, Peg3 promoter 66.8
c1ccc(/N=C2\N=C(Nc3ccccn3)c3ccccc32)nc1	Peg3 promoter 64
Cc1ccc(N2C(=O)c3cccc4c(Oc5ccccc5[N+](=O)[O-])ccc(c34)C2=O)c(C)c1	none
Nc1nc(Cl)nc2ccc(Br)cc12	TROY NFkB inh 71, TWEAK Fn14 block 75
CCCCN1CC(=O)N2[C@H]3c4ccc(OC)cc4OC[C@@H]3[C@H](C(=O)OCC)[C@]2(C)C1=O	none
C[C@H]1COC(=O)[C@H](Cc2ccc(F)cc2)CC/C=C/C[C@@H](CC(=O)N[C@@H](CO)Cc2ccccc2)C(=O)N1	none
COc1cc(CC(=O)Nc2sc3c(c2C(N)=O)CCCC3)cc(OC)c1OC	none
COc1ccc(CN(C)C(C)C(=O)N(C)CC(=O)Nc2ccc(C)cc2)cc1F (stereo not drawn)	none
CC1(C)Cc2c(cnn2-c2ccc(F)cc2)C(NC(=O)CCC(F)(F)F)C1 (stereo not drawn)	none
COc1ccc(CN2CCC3CC2c2cc(Cl)ccc23)cc1 (stereo not drawn)	none
CSc1ccc(C2NN=C(c3ccccc3)S2)cc1 (stereo not drawn)	TROY NFkB inh 51, TWEAK Fn14 block 77
CC1CC(C)CN(C(=O)COC(=O)CNC(=O)C23CC4CC(CC(C4)C2)C3)C1 (stereo not drawn)	none
CCNC(=O)CC1C(=O)N(c2ccc(C)cc2)C(=O)N1CCC(C)C (stereo not drawn)	none
CC1COCC(C)N1C1=C(Cl)C(=O)c2ccccc2C1=O (stereo not drawn)	Shn3 inh set2 95.9, MITF TRPM1 inh 96.5, Peg3 promoter 99.8
CCOC(=O)/C(=C\c1ccc(OC(F)F)cc1)C1=Nn2c(nnc2-c2ccc(Cl)cc2)SC1	Shn3 inh set2 95, TROY NFkB inh 90, MITF TRPM1 inh 99, Peg3 promoter 103, TWEAK Fn14 block 105
CCCCCSc1nc2c(c(=O)[nH]c(=O)n2C)n1C	none (no result: MITF TRPM1 inh)
COC(=O)c1ccc(CNC(=O)c2sccc2-c2ccccc2)cc1	MITF TRPM1 inh 79
CCCC(C(=O)NC(C)(C)C)N(Cc1ccc(F)cc1)C(=O)c1snc(C(N)=O)c1N (stereo not drawn)	Peg3 promoter 97.3
COc1ccc2cc(-c3cc(C(=O)OCC(=O)Nc4c(C)n(C)n(-c5ccccc5)c4=O)c4ccccc4n3)ccc2c1	LMP1 NFkB inh 58, TWEAK Fn14 block 60
CCOC(=O)NC(=S)Nc1ccc(OC)cc1	none
O=C(CCn1c2c(c3ccccc31)CCCC2)NNC(=O)c1ccccc1Cl	TWEAK Fn14 block 65
CCOC(=O)Cc1ccc(Nc2nc3cc(-c4ccccc4C)sc3c(=O)n2C)cc1	none (no result: LMP1 NFkB inh, MITF TRPM1 inh)
Nc1c(N2CCOCC2)cc(Cl)c2nonc12	none
Cc1ccc(S(=O)(=O)CCC(=O)NCc2ccccc2F)cc1	none
CCN1CCN(CCCNC(=O)c2ccc3c(c2)NC(=O)/C(=C\c2cccc(C)c2)S3)CC1	MITF TRPM1 inh 101.5, Peg3 promoter 106.6
Cc1ccc(CNC(=O)C2CCCN(S(=O)(=O)N3CC(C)CC(C)C3)C2)cc1 (stereo not drawn)	none
O=C(Nc1ccc(N2CCCCCC2)cc1)c1ccccc1Cl	none
O=C(Nc1ccc(Cl)c(S(=O)(=O)N2CCOCC2)c1)c1cn2ccccc2n1	none
CCOC(=O)N1CCN(CC(O)COc2ccccc2C(C)C)CC1 (stereo not drawn)	none
Cc1cc(C(=O)NNC(=O)c2ccc(F)cc2)c(C)s1	none
CN1CCN(C2=C(NS(=O)(=O)c3cccs3)C(=O)c3ccccc3C2=O)CC1	MITF TRPM1 inh 76.6
O=C(OCC(=O)C12CC3CC(CC(C3)C1)C2)c1ccc(O)cc1O	none
COc1cc(OC)cc(C(=O)Nc2sc3c(c2C(N)=O)CCC3)c1	none
CC1(C)CC(C(CCN(Cc2ccccc2)C(=O)c2ccco2)c2ccc(F)cc2)CCO1 (stereo not drawn)	Peg3 promoter 51.4
CCOc1ccc(OCCNCc2ccc(OC(C)C(=O)N(C)C)c(OCC)c2)cc1 (stereo not drawn)	none
COc1ccc(NC(=O)Cn2nnc(-c3ccccc3NS(=O)(=O)c3ccccc3)n2)cc1	Shn3 inh set2 86.6, TWEAK Fn14 block 54.3
Cc1ccc(NC(=O)Nc2c(C)[nH]c(=O)[nH]c2=O)cc1Cl	none
CC1=NNC(=O)/C1=C\c1cn(-c2ccccc2)nc1-c1ccc(F)cc1	TROY NFkB inh 75, MITF TRPM1 inh 92, Peg3 promoter 112, TWEAK Fn14 block 100
Nc1c(N2CCCC2)cc(Cl)c2nonc12	MITF TRPM1 inh 74
COc1ccc2oc(=O)c(C(=O)Nc3cccc(C)c3)cc2c1	none
Nc1ccc(C(=O)n2c3ccccc3c3ccccc32)cc1	TROY NFkB inh 51
